Experimental data from PubChem BioAssay (NCI).
The panel holds about 79,000 compounds, 15% with a hit somewhere; the sample as a whole holds those more often. Activity calls are given as the source filed them. Cut-off read from the data, not from the text of the source: active = growth inhibition above about 70%; inactive = the rest.

Tests used:
[1] = NCI Yeast Anticancer Drug Screen. Data for the rad52 strain (AID 147);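 note: 0% = growth of vehicle-treated control cultures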; settings: S. cerevisiae rad52 mutant growth inhibition, active compounds read high
Outline: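 Compounds are applied to a genetically defined yeast strain lacking normal DNA damage repair, and inhibition of growth is expressed relative to cultures given vehicle only.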

[2] = NCI Yeast Anticancer Drug Screen. Data for the wt1 strain (AID 149);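 note: 0% = growth of vehicle-treated wt1 cultures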; settings: S. cerevisiae wt1 strain (SPY 50644) growth inhibition, active compounds read high
Outline: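 wt1 strain grown with compound or vehicle; inhibition taken from the growth difference.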

[3] = NCI Yeast Anticancer Drug Screen. Data for the rad50EPP+ strain (AID 151);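 note: 0% = growth of vehicle-treated control cultures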; settings: S. cerevisiae rad50 mutant strain, active compounds read high
Outline: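 Compounds were applied to the rad50EPP+ yeast strain, which bears a defined DNA repair alteration, and growth inhibition was determined relative to vehicle-treated cultures.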

[4] = NCI Yeast Anticancer Drug Screen. Data for the rad50 strain (AID 155);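 note: 0% = growth of vehicle-only cultures of the same strain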; settings: S. cerevisiae rad50 strain growth inhibition, active compounds read high
Outline: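 DNA repair mutant yeast, compound exposure, growth read-out; inhibition is taken relative to vehicle.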

[5] = NCI Yeast Anticancer Drug Screen. Data for the mec2-1 strain (AID 157); settings: S. cerevisiae mec2-1 strain, active compounds read high
Outline: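 Strain: mec2-1 (DNA repair/cell cycle alteration). Compound exposure, then growth measured; inhibition expressed relative to vehicle.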

[6] = NCI Yeast Anticancer Drug Screen. Data for the rad14 strain (AID 159);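 note: 0% = growth of vehicle-treated control cultures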; settings: S. cerevisiae rad14 strain growth inhibition, active compounds read high
Outline: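 DNA repair-defective yeast, compound-exposed; % growth inhibition derived by comparison with vehicle-treated controls.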

[7] = NCI Yeast Anticancer Drug Screen. Data for the sgs1 mgt1 strain (AID 161);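 note: 0% = growth of cultures given vehicle only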; settings: S. cerevisiae sgs1 mgt1 strain, active compounds read high
Outline: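 Mutant yeast exposed to compound; growth scored against vehicle-only wells.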

[8] = NCI Yeast Anticancer Drug Screen. Data for the CLN2oe strain (AID 163);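 note: 0% = growth of vehicle-only control cultures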; settings: S. cerevisiae CLN2oe strain, active compounds read high
Outline: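 Growth of a genetically modified yeast strain is measured after compound exposure and compared with cultures given vehicle alone.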

[9] = NCI Yeast Anticancer Drug Screen. Data for the cln2 rad14 strain (AID 165);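 note: 0% = growth equal to vehicle treated cultures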; settings: S. cerevisiae cln2 rad14 strain, active compounds read high
Outline: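 Compounds are applied to the cln2 rad14 yeast strain, and growth is then compared with that of vehicle-treated cultures to give inhibition.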

[10] = NCI Yeast Anticancer Drug Screen. Data for the bub3 strain (AID 167); settings: S. cerevisiae bub3 mutant strain, active compounds read high
Outline: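 In this screen, a yeast mutant lacking normal mitotic checkpoint function is challenged with compound. Relative growth versus vehicle gives the inhibition value.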

[11] = NCI Yeast Anticancer Drug Screen. Data for the wt2 strain (AID 169);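 note: 0% = growth of vehicle-treated yeast cultures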; settings: S. cerevisiae wt2 strain growth inhibition, active compounds read high
Outline: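 This strain belongs to a panel of yeast strains with defined genetic alterations in DNA damage repair or cell cycle control. Compounds are applied, and growth inhibition is measured against vehicle-treated cultures.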

[12] = NCI Yeast Anticancer Drug Screen. Data for the mlh1 strain (AID 171);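 note: 0% = growth of vehicle-treated control cultures of the same strain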; settings: S. cerevisiae mlh1 strain growth inhibition, active compounds read high
Outline: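 Growth of the mutant yeast strain after compound exposure, expressed as inhibition relative to vehicle-only controls.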

[13] = NCI Yeast Anticancer Drug Screen. Data for the sgs1 strain (AID 173);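 note: 0% = growth of vehicle-only control cultures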; settings: S. cerevisiae sgs1 mutant, active compounds read high
Outline: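 Growth of a yeast strain bearing a defined genetic alteration is measured after compound treatment. Inhibition is expressed relative to vehicle-only controls.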

[14] = NCI Yeast Anticancer Drug Screen. Data for the mlh1 rad18 strain (AID 175); settings: S. cerevisiae mlh1 rad18 strain growth inhibition, active compounds read high
Outline: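 Read-out is yeast growth inhibition, calculated against vehicle-only controls. The compound was applied to a strain engineered with DNA damage repair alterations.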

[15] = NCI Yeast Anticancer Drug Screen. Data for the rad18 strain (AID 177); settings: S. cerevisiae rad18 mutant growth inhibition, active compounds read high
Outline: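 Growth of the mutant yeast strain after compound exposure, normalised to vehicle-only cultures.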

[16] = NCI Yeast Anticancer Drug Screen. Data for the mgt1 strain (AID 153); settings: S. cerevisiae mgt1 mutant growth inhibition, active compounds read high
Outline: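 Strain: mgt1 yeast, one of a set carrying defined DNA damage repair or cell cycle control alterations. Compound-treated growth compared with vehicle.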

[17] = at 5.0 µM (retest, dose inferred, filed as 0.5)
[18] = at 50.0 µM (retest, dose inferred, filed as 5.0)

Measured: growth inhibition

c1ccc2c(c1)NC(NC1Nc3ccccc3N1)N2
active: [10]; [18] 70% | [14]; [18] 81%
inactive: [1]; at 1.2 µM 0% | [1]; at 3.7 µM 4% | [1]; at 11.0 µM 6% | [1]; at 33.0 µM 19% | [1]; at 100.0 µM 31% | [2]; at 1.2 µM 0% | [2]; at 3.7 µM 5% | [2]; at 11.0 µM 4% | [2]; at 33.0 µM 9% | [2]; at 100.0 µM 19% | [3]; at 1.2 µM 9% | [3]; at 3.7 µM 23% | [3]; at 11.0 µM 34% | [3]; at 33.0 µM 38% | [3]; at 100.0 µM 48% | [4]; at 1.2 µM 1% | [4]; at 3.7 µM 5% | [4]; [17] 9% | [4]; at 11.0 µM 8% | [4]; at 33.0 µM 23% | [4]; [18] 67% | [4]; at 50.0 µM 41.5% | [4]; at 100.0 µM 40% | [5]; at 1.2 µM 5% | [5]; at 3.7 µM 7% | [5]; [17] -3% | [5]; at 11.0 µM 10% | [5]; at 33.0 µM 16% | [5]; [18] 16% | [5]; at 50.0 µM 9.05% | [5]; at 100.0 µM 20% | [6]; at 1.2 µM -4% | [6]; at 3.7 µM -1% | [6]; at 11.0 µM 3% | [6]; at 33.0 µM 12% | [6]; at 100.0 µM 26% | [7]; [17] -4% | [7]; [18] 66% | [7]; at 50.0 µM 15.7% | [8]; at 1.2 µM -6% | [8]; at 3.7 µM -17% | [8]; at 11.0 µM -9% | [8]; at 33.0 µM -7% | [8]; at 100.0 µM 8% | [9]; [17] 13% | [9]; [18] 32% | [9]; at 50.0 µM -21.1% | [10]; at 1.2 µM -2% | [10]; at 3.7 µM -4% | [10]; [17] 19% | [10]; at 11.0 µM -2% | [10]; at 33.0 µM -2% | [10]; at 50.0 µM 10.8% | [10]; at 100.0 µM -10% | [11]; at 1.2 µM 0% | [11]; at 3.7 µM 0% | [11]; at 11.0 µM 0% | [11]; at 33.0 µM 8% | [11]; at 100.0 µM 19% | [12]; at 1.2 µM 3% | [12]; at 3.7 µM 1% | [12]; at 11.0 µM 4% | [12]; at 33.0 µM 10% | [12]; at 100.0 µM 14% | [13]; at 1.2 µM 0% | [13]; at 3.7 µM 3% | [13]; at 11.0 µM 9% | [13]; at 33.0 µM 12% | [13]; at 100.0 µM 16% | [14]; [17] 25% | [14]; at 50.0 µM 27.6% | [15]; at 1.2 µM 3% | [15]; at 3.7 µM 10% | [15]; at 11.0 µM 29% | [15]; at 33.0 µM 49% | [15]; at 100.0 µM 64%

CCN(CC)CCN1C(=O)c2cccc3cc(OC)cc(c23)C1=O
inactive: [1]; at 1.2 µM 8% | [1]; at 3.7 µM 48% | [2]; at 1.2 µM -5% | [2]; at 3.7 µM 1% | [2]; at 11.0 µM -3% | [2]; at 33.0 µM -7% | [2]; at 100.0 µM -1% | [3]; at 1.2 µM 9% | [3]; at 3.7 µM 37% | [3]; at 11.0 µM 60% | [16]; at 1.2 µM -10% | [16]; at 3.7 µM -12% | [16]; at 11.0 µM -10% | [16]; at 33.0 µM -4% | [16]; at 100.0 µM 1% | [4]; at 1.2 µM 4% | [4]; at 3.7 µM 43% | [4]; [17] 31% | [5]; at 1.2 µM -10% | [5]; at 3.7 µM -3% | [5]; [17] 5% | [5]; at 11.0 µM -12% | [5]; at 33.0 µM -14% | [5]; [18] 19% | [5]; at 50.0 µM 1.45% | [5]; at 100.0 µM 16% | [7]; [17] 13% | [7]; [18] 27% | [7]; at 50.0 µM -4.05% | [8]; at 1.2 µM 2% | [8]; at 3.7 µM -4% | [8]; at 11.0 µM 5% | [8]; at 33.0 µM 7% | [8]; at 100.0 µM 24% | [9]; [17] 27% | [9]; [18] 18% | [9]; at 50.0 µM -3.8% | [10]; at 1.2 µM -9% | [10]; at 3.7 µM -3% | [10]; [17] 11% | [10]; at 11.0 µM -7% | [10]; at 33.0 µM 1% | [10]; [18] 15% | [10]; at 50.0 µM -22.1% | [10]; at 100.0 µM 11% | [11]; at 1.2 µM -23% | [11]; at 3.7 µM -3% | [11]; at 11.0 µM -38% | [11]; at 33.0 µM -35% | [11]; at 100.0 µM 13% | [12]; at 1.2 µM -24% | [12]; at 3.7 µM -5% | [12]; at 11.0 µM -7% | [12]; at 33.0 µM -15% | [12]; at 100.0 µM 9% | [14]; [17] 12% | [14]; [18] 36% | [14]; at 50.0 µM -14.2% | [15]; at 1.2 µM 7% | [15]; at 3.7 µM -2% | [15]; at 11.0 µM -13% | [15]; at 33.0 µM -12% | [15]; at 100.0 µM 12%
active: [1]; at 11.0 µM 72% | [1]; at 33.0 µM 91% | [1]; at 100.0 µM 93% | [3]; at 33.0 µM 86% | [3]; at 100.0 µM 93% | [4]; at 11.0 µM 74% | [4]; at 33.0 µM 90% | [4]; [18] 94% | [4]; at 50.0 µM 79.6% | [4]; at 100.0 µM 93%

O=C(c1cc(Br)ccc1O)c1cc(Br)ccc1O
active: [1]; at 3.7 µM 80% | [1]; at 11.0 µM 99% | [1]; at 33.0 µM 99% | [1]; at 100.0 µM 99% | [2]; at 3.7 µM 78% | [2]; at 11.0 µM 99% | [2]; at 33.0 µM 100% | [2]; at 100.0 µM 100% | [3]; at 11.0 µM 90% | [3]; at 33.0 µM 99% | [3]; at 100.0 µM 99% | [4]; at 11.0 µM 99% | [4]; at 33.0 µM 99% | [4]; [18] 99% | [4]; at 50.0 µM 99.3% | [4]; at 100.0 µM 99% | [5]; at 3.7 µM 97% | [5]; at 11.0 µM 99% | [5]; at 33.0 µM 100% | [5]; [18] 100% | [5]; at 50.0 µM 99.5% | [5]; at 100.0 µM 100% | [6]; at 11.0 µM 99% | [6]; at 33.0 µM 100% | [6]; at 100.0 µM 98% | [7]; [18] 97% | [7]; at 50.0 µM 99.4% | [8]; at 3.7 µM 96% | [8]; at 11.0 µM 100% | [8]; at 33.0 µM 99% | [8]; at 100.0 µM 99% | [9]; [18] 98% | [9]; at 50.0 µM 98.7% | [11]; at 3.7 µM 87% | [11]; at 11.0 µM 99% | [11]; at 33.0 µM 100% | [11]; at 100.0 µM 100% | [12]; at 3.7 µM 93% | [12]; at 11.0 µM 99% | [12]; at 33.0 µM 100% | [12]; at 100.0 µM 100% | [13]; at 3.7 µM 90% | [13]; at 11.0 µM 99% | [13]; at 33.0 µM 100% | [13]; at 100.0 µM 100% | [14]; [18] 99% | [14]; at 50.0 µM 99.4% | [15]; at 3.7 µM 89% | [15]; at 11.0 µM 99% | [15]; at 33.0 µM 99% | [15]; at 100.0 µM 99%
inactive: [1]; at 1.2 µM 13% | [2]; at 1.2 µM 9% | [3]; at 1.2 µM 16% | [3]; at 3.7 µM 47% | [4]; at 1.2 µM 13% | [4]; at 3.7 µM 67% | [4]; [17] 2% | [5]; at 1.2 µM 29% | [5]; [17] 20% | [6]; at 1.2 µM 8% | [6]; at 3.7 µM 40% | [7]; [17] 22% | [8]; at 1.2 µM 34% | [9]; [17] -3% | [11]; at 1.2 µM 12% | [12]; at 1.2 µM 23% | [13]; at 1.2 µM 32% | [14]; [17] 45% | [15]; at 1.2 µM 32%
